17 sequences from the supplement of paper PMC6555819 can be followed below.

The experiment has as its system PPARg DBDmut IVT, anti-PPARg (DBD mutation: PPARg1 K132A/R137A, NR concentration 270 nM). Nature of the experiment: PBM binding z-score (relative to random genomic background probes); higher = stronger binding; sequences stand for … in GC…GCGATTGACAGCGTAGAATGAAGG
In short, it runs like this: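 Ligand-free nuclear receptor dimers were bound for 1 h to custom Agilent 4×180K protein-binding microarrays. Detection used antibodies against each partner (one per run). Binding z-scores rest on regression-normalized fluorescence, with random background probes as the reference.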
ATCTCTAGGTAACAAGTTCAGTGAAAGAGAGGAC: the PBM binding z-score was found to be 1.64.
Next, ACTTACGGGTCATCGAGGTTATAGCACGCGTATA: 1.14.
Next, CCGACTGGGGCAGAAAGGCTACCATACCATCCGG: -1.37; ACTTGCAGGCCAAGTTTGGGTCACTCAAACAAAG: 0.0722; AGAACGAGGGCAATGAGTTGTTAGCACGGGTGGC: -0.308.
Next, CCTTACGGGTCAAGGTTATAGGACGGGTGGTACG: -0.184; CCTTACAGGTCACTCCAGGTTATAGCATCGGAGT: 0.777; TCTACTAGGTCAGTTGGTCAGCTAACGAGCTGCC: 0.835.
As to TAGCCTAGGTGAGATCGGGCCAGTATACGCTATA, the PBM binding z-score was -1.25.
Next, TGTCAAAGTTCAAAGGTAACGGAAGTATCCACAC: 2.48; TCATAAAGGTAAAGGTGAAAGTCGAACGATATGA: 0.528.
On to ACCGAAAGGTCGAGGTGAGTATAGAGAAAGGGAA, for which the PBM binding z-score came to 0.807.
For the sequence GATACAGGCTCAAGGCCAGAGTACGCGTATTGAT, the PBM binding z-score was -1.16.
Next, TCTTGTAGATCAAGCAGGTTAAGACAGCCTGAGT: 0.0402; TCGAGTAGGTTACCAATGGAGCATTCAGCTTTCT: -0.361.
Next, TTACCAAGGTGCGCTGAGGTCGTTGATCCAACTC: -0.343; TAGCCGAGGTCAGATCGGGCCAGTATACGCTATA: -0.734.
